Assay outcomes as filed in PubChem BioAssay.
NS1 inh: inhibitors of influenza NS1 protein function; Potency, µM (doses to about 46.1 µM), for inactives: at the top dose activity, positive = more growth; 270,000 compounds, 0.4% hits; AID 2326; further: potency means the concentration at half of the fitted maximal effect; actives are rising curves; nearly all actives have a fitted effect of over 50% in size
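Read-out: OD600 growth recovery of NS1-expressing budding yeast. Cells grown overnight at 30C in -URA glucose medium, washed, resuspended and diluted 1:100 in 2% galactose assay medium, pH 6.0. Same strain lacking NS1 served as positive control.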
Tb PYK inh: blocks Trypanosoma brucei pyruvate kinase | TbPYK enzyme, Kinase-Glo Plus ATP luminescence, 45 min | Potency, µM (series often up to 76.8 µM), for the others: at the top dose activity, negative = inhibition, actives largely listed as inhibitors | 410,000 compounds, 0.12% hits | AID 624173; active means well fitted curve in the direction sought with a large enough effect; inconclusive means small, poorly fitted or top-dose-only effect, or another doubt; inactive means no such curve, though single readings can be large; an effect the other way counts as inactive or inconclusive; further: potency means the concentration at half of the fitted maximal effect; on the % scale 0 is the no-effect control and ±100 the full control effect; nearly all actives have a fitted effect of over 50% in size
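T. brucei PYK with substrate was exposed to pin-transferred compounds across a concentration series, then started with 130 uM ADP (final). After 45 min at room temperature, Kinase-Glo Plus luminescence was read, normalized and curve-fitted.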
LmPK inh: LmPK (Leishmania mexicana) enzyme inhibition. Potency, µM (doses to about 57.5 µM), inactives show at the top dose activity change, negative = inhibition, actives largely listed as inhibitors. Q27686. 290,000 compounds, 0.37% hits. purified LmPK, Kinase-Glo ATP luminescence, 1 h; active means well fitted curve in the direction sought with a large enough effect; inconclusive means small, poorly fitted or top-dose-only effect, or another doubt; inactive means no such curve, though single readings can be large; an effect the other way counts as inactive or inconclusive; further: potency means the concentration at half of the fitted maximal effect; on the % scale 0 is the no-effect control and ±100 the full control effect
Target sequence (Q27686 whole entry, looked up): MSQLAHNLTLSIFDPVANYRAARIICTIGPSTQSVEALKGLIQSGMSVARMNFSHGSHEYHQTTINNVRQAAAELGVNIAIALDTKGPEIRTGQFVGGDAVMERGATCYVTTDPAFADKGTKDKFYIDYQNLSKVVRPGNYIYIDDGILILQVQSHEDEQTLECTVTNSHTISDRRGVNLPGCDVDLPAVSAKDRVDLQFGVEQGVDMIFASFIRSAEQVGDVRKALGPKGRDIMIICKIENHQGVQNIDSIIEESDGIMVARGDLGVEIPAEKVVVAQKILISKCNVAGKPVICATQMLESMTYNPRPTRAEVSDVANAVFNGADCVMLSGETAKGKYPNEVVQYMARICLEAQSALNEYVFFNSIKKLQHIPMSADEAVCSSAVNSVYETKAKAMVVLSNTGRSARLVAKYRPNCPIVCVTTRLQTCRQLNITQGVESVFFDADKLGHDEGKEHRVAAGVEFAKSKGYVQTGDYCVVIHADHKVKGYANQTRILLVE
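qHTS format; LmPK 0.1 nM; substrates PEP 0.5 mM and ADP 0.1 mM. One-hour room-temperature incubation, then coupled luciferase luminescence; 0.5 nM enzyme wells mark activation.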
RE007 growth inh: less growth of the S. pombe RE007 Vpr strain; S. pombe RE007 Vpr strain, BacTiter-Glo ATP luminescence, 24 h; Potency, µM (doses to about 92.2 µM), without a hit: at the top dose activity change, negative = less growth, most hits filed as inhibitors; 360,000 compounds, 0.21% hits; AID 651644; active means well fitted falling curve with a large enough effect; inconclusive means small, poorly fitted or top-dose-only effect; inactive means no such curve, though single readings can be large or run the other way; further: potency means the concentration at half of the fitted maximal effect; on the % scale 0 is the no-effect control and ±100 the full control effect; nearly all actives have a fitted effect of over 50% in size
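Fission yeast strain RE007, carrying one chromosomally integrated HIV-1 vpr copy, was seeded at OD 0.01 in PMG+AL medium with 23 nL pinned compound. After 24 h at 30 °C and 99% humidity, viability was read by BacTiter-Glo luminescence.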
Flu NS1 inh: validation of influenza NS1 protein function inhibitors; 1,400 tested, under 10 active; AID 492980; activity change, negative = inhibition, % at 32.9 µM; shares compounds with NS1 inh; influenza NS1 function cell assay, 15-point titration; further: 0% is about no effect
Flu PR8 replic: influenza NS1 inhibitors: inhibition of influenza A/PR/8/34 replication; AID 504647; MDCK infected influenza A/PR/8/34, virus titer TCID50; stronger effect = lower value; virus titer (log TCID50), log10 TCID50 at 5 µM; 95 compounds, 30% hits; shares compounds with NS1 inh; call rule not given here
An asterisk follows results filed as active; ? = inconclusive; / = not tested or not shown; [ ] = remark or other dose. Rows were chosen to be rich in hits. Some 0.77% of all compounds tested hit in one or more screens of this group. Unless noted, the call rests on the fitted dose curve.

SMILES	NS1 inh	Tb PYK inh	LmPK inh	RE007 growth inh	Flu NS1 inh	others
Cc1ccc(C(=O)CSc2nnc(CNc3nc(-c4ccccc4)cs3)n2C)cc1	3.2µM*	1%	3%	13%	-16
O=C(N/N=C/c1cn(Cc2ccccc2)c2ccccc12)c1cc(O)cc(O)c1	14µM*	-3%	20%	14%	-2
CCCCn1c(SCC(=O)N2c3ccccc3Sc3ccccc32)nc2c1c(=O)n(C)c(=O)n2C	11µM*	-6%	5%	5%	4
Fc1ccc(NC(=S)N2CCN(c3cccc(C(F)(F)F)c3)CC2)cc1	2%	-15%	2%	-15%	/
COc1ccc(/C=N/NC(=O)CCc2c(C)n[nH]c2C)cc1OC	5.6µM*	-15%	8%	-12%	19
CC(=O)O[C@]12CC[N@+]3(C)CCCC[C@@H]3[C-]1Nc1ccccc12	-6%	/	/	/	/
Cc1cccc(COC[C@H](Cc2ccccc2)N2CCN(C(=O)c3ccc(C(F)(F)F)cc3)CCC2=O)c1	/	-1%	/	-6%	/
CCc1ccc(NC(=O)CC2C(=O)N(c3cccc(OC)c3)C(=O)N2Cc2ccco2)cc1 (stereo not drawn)	/	2%	/	/	/
Nc1ccc2nc(SCC(=O)Nc3ccc(N4CCOCC4)c(Cl)c3)sc2c1	10µM*	-10%	0%	-16%	-6
NC(Cc1nc2ccccc2[nH]1)c1ccc(Cl)cc1 (stereo not drawn)	-4%	1%	-5%	-6%	/
Nc1cc(=O)[nH]c(SCC(=O)Nc2ccc(Cl)c(Cl)c2)n1	2.5µM*	7%	5%	-1%	25
Cc1cc(=O)[nH]c(SCC(=O)Nc2nc(-c3ccccc3)c(-c3ccccc3)o2)n1	?	-3%	12%	-3%	-14
OC(CNCC(c1ccco1)N1CCCCC1)c1ccccc1 (stereo not drawn)	2.2µM*	-2%	0%	11%	7
Cc1ccc(NC(=O)N2CCCc3ccccc32)cc1	-2%	-2%	2%	-2%	/
O=C(c1ccc(C(F)(F)F)cc1)N1CCC(=O)N(C(COCc2ccc(C(F)(F)F)cc2)Cc2ccccc2)CC1 (stereo not drawn)	?	-9%	3%	-14%	-18
Cc1cccc(CN(CC(=O)N/N=C/c2cccs2)S(=O)(=O)c2ccc(Cl)cc2)c1	8.9µM*	10%	2%	-3%	-32
O=c1nccc(Nc2ccccc2)[nH]1	3%	-1%	-3%	6%	/
CCCCNC(=O)CN(c1cc(C(F)(F)F)ccc1Cl)S(C)(=O)=O	1µM*	-7%	1%	9%	-4	Flu PR8 replic=8
CCOC(=O)CCCNC(=O)N1CCc2nc(-c3ccccc3)c3c(c2C1)CO[C@@H](C)C3	/	/	-4%[11.5 µM]	/	/
Nc1nonc1-n1nnc(C(=O)N/N=C/c2ccco2)c1CSc1ccccc1	?	27%	0%	-14%	8
CC(C)CC(C(=O)Nc1oc(-c2ccco2)c(-c2ccco2)c1C#N)N1C(=O)c2ccccc2C1=O (stereo not drawn)	10µM*	-2%	5%	17%	-11	Flu PR8 replic=8
CC1=NN(c2ccccc2)C(=O)/C1=C\C=C\c1ccccc1	0%	0%	-2%	6%	/
COc1ccc(C(=O)c2cnc3ccc(C)cc3c2S(=O)(=O)c2ccccc2)cc1	/	-18%	/	/	/
COc1ccccc1NC(=O)CN(c1ccc(C)cc1)S(=O)(=O)c1c(C)n[nH]c1C	?	-4%	11%	10%	-11
COc1ccccc1N1CCN(CCCNC(=O)c2nnc(Cc3c(F)cccc3Cl)o2)CC1	/	-3%	/	/	/
SMILES	NS1 inh	Tb PYK inh	LmPK inh	RE007 growth inh	Flu NS1 inh	others
Cc1ccc(N2Cc3ccccc3C2=S)cc1	/	0%	-11%	-27%	/
Cn1c(SCCOc2ccccc2Cl)nnc1-c1cccs1	?	-18%	1%	-4%	?
O=S(=O)(N/N=C/c1ccc2c(c1)OCCO2)c1ccccc1	?	9%	0%	1%	3
Cc1nc(NC(=O)c2ccccc2)sc1-c1csc(Nc2ccc(Cl)cc2)n1	5µM*	/	-1%	/	1
COc1ccc(-c2[nH]c(-c3ccc(F)cc3)nc2SCC(=O)Nc2ccc(OC)c(OC)c2)cc1	/	6%	/	/	/
COc1ccccc1/C=N/NC(=O)c1nnn(-c2nonc2N)c1-c1cccs1	2.2µM*	1%	-1%	21%	19
O=C1CSCN1c1cc(Cl)ccc1Cl	?	0%	4%	-13%	9
CCOC(=O)N1CCN(c2c(NCCCN(CC)Cc3ccccc3)c(=O)c2=O)CC1	1µM*	2%	-3%	3%	-12
CCOC(=O)N1CCN(S(=O)(=O)c2ccc(C(=O)NNc3nc4ccc(Cl)cc4s3)cc2)CC1	7.9µM*	-4%	-3%	7%	-16
O=C(Cn1c(SCc2cccc(F)c2)nc2cccnc21)Nc1ccc(F)c(Cl)c1	/	3%	/	/	/
Cc1c(/C=N\NC(=O)c2ccc(F)cc2)cnn1C	13%	-11%	-2%	4%	/
CCC12C(=O)C(CC)(C(c3ccccc3)=C1c1ccccc1)[C@@H]1C(=O)N(c3ccc(C)cc3)C(=O)C12 (stereo partly drawn)	7%	-2%	-4%	3%	/
NC(=O)c1ccc(-n2nnnc2SCC(=O)Nc2ccccc2)cc1	14%	1%	-1%	6%	/
Cc1ccc(-c2ccc(/C=N/NC(=O)Cc3nnc(N)s3)o2)cc1Cl	?	-11%	5%	-2%	28
Cc1ccc(-c2nc(CS(=O)(=O)CC(=O)NC3CCCCC3C)c(C)o2)cc1 (stereo not drawn)	3.2µM*	-7%	1%	17%	-26
COc1cccc(CN(C(=O)Cc2c[nH]c3ccccc23)C(C(=O)NC2CCCCC2)c2cccs2)c1 (stereo not drawn)	7.1µM*	/	2%	7%[3.69 µM]	-8
